activity, negative = cell killing and Potency data for 16 compounds are collected here from PubChem BioAssay (NCATS).

Records with an inconclusive call do not appear. Some compounds were tested as several samples or in several runs, with calls that do not always agree. A number with no mark means an inactive call. Calls of active or inactive are those of the source. Calls come from the whole dose curve; as a rule, active = well fitted inhibition curve with a large enough effect; inconclusive = small, poorly fitted or top-dose-only effect; inactive = flat fitted curve, though single readings scatter. Where a SMILES comes first, the peptide text is derived from it. Bridges are numbered along the chain shown (N, C = ends).
% is set by controls: 0 for no effect and ±100 for the full control effect; potency is the fitted concentration of half-maximal effect.

The first assay in a line: Drug repurposing screens with cells derived from glioblastoma tumor samples (AID 1345199). Note: nearly all actives have a fitted effect of over 40% in size. The conditions noted are these: GBM patient neurospheres viability, ATP luminescence, 48 h; at 46.1 µM (top of the series); tumour line C. The method, boiled down:
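Primary testing used CD133+ neurospheres from four GBM patients, seven concentrations, 48 h exposure and ATP-based viability; confirmation added three slower-growing patient lines.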
`CCOc1ccc(N=C(C)Nc2ccc(OCC)cc2)cc1`: the activity, negative = cell killing is -2.07%.
The same measure, in the same setting: to `NCCCC[C@H](NC(=O)[C@@H]1CCCN1C(=O)[C@@H]1CSSC[C@H](NC(=O)CNC(=O)CNC(=O)CN)C(=O)N[C@@H](Cc2ccc(O)cc2)C(=O)N[C@@H](Cc2ccccc2)C(=O)N[C@@H](CCC(N)=O)C(=O)N[C@@H](CC(N)=O)C(=O)N1)C(=O)NCC(N)=O` (H-GGGCYFQNCPKG-NH2; disulfide 4-9) belongs 22.1%; to `COc1cc2[nH]c(C)c(CCN3CCN(c4ccccc4)CC3)c2cc1OC`, -15.6%; to `CCCN(CC)C(CC)C(=O)Nc1c(C)cccc1C` (stereo not drawn), -9.76%.
For the compound `CC(=O)OC[C@H]1O[C@@H](O[C@H]2[C@H](O)[C@@H](OC(=O)c3ccccc3C(=O)O)[C@H](O)O[C@@H]2COC(C)=O)[C@H](O)[C@@H](OC(=O)c2ccccc2C(=O)O)[C@@H]1O`, the activity, negative = cell killing was 6.79%.

Staying with this assay, now noted: GBM patient neurospheres viability, ATP luminescence, 48 h; tumour line A.
Turning to `CCCCCCCC(=O)CC[C@@H]1[C@@H](C/C=C\CCCC(=O)OC(C)C)[C@@H](O)C[C@H]1O`, the Potency was 11.2 µM (active).
On the same count and under the same terms, to `CC(=O)O[C@H]1CC[C@@]2(C)C(=CC[C@@H]3[C@@H]2CC[C@]2(C)C(c4cccnc4)=CC[C@@H]32)C1` belongs 11.2 µM (active); to `CS(=O)(=O)OCCCNCCCOS(C)(=O)=O`, 39.8 µM (active).
For `CCOC(=O)COc1ccc2c(C)c(CCN(CC)CC)c(=O)oc2c1`, the Potency is 12.6 µM (active).
Same read-out and setting: as for `C/C(=C(\CCOC(=O)c1ccccc1)SS/C(CCOC(=O)c1ccccc1)=C(/C)N(C=O)Cc1cnc(C)nc1N)N(C=O)Cc1cnc(C)nc1N`, the figure is 35.5 µM (active).
On the same count and under the same terms, to `CCC(=O)Oc1ccc2c(c1)CC[C@@H]1[C@@H]2CC[C@]2(C)[C@@H](OC(=O)CC)CC[C@@H]12` belongs 12.6 µM (active); to `CCC(=O)OCC(=O)[C@@]1(OC(=O)CC)[C@@H](C)C[C@H]2[C@@H]3CCC4=CC(=O)C=C[C@]4(C)[C@@]3(Cl)[C@@H](O)C[C@@]21C`, 10 µM (active).
Still for that read-out and setting: as for `Nc1ncnc(Nc2ccc(Cl)cc2)n1`, the figure is 35.5 µM (active); as for `CCCCCCCCCCCCCCCC(=O)O[C@@H]1CC(C)=C(/C=C/C(C)=C/C=C/C(C)=C/C=C/C=C(C)/C=C/C=C(C)/C=C/C2=C(C)C[C@@H](OC(=O)CCCCCCCCCCCCCCC)CC2(C)C)C(C)(C)C1`, 11.2 µM (active).
In the case of `CC(=O)[C@@]1(O)CC[C@H]2[C@@H]3C=C(Cl)C4=CC(=O)CC[C@]4(C)[C@H]3CC[C@@]21C`, the Potency was 12.6 µM (active).
The same measure, in the same setting: as for `CO[C@@H]1[C@@H](O[C@@H]2O[C@H](C)[C@@H](O[C@H]3C[C@@](C)(O)[C@@H](OC(=O)CC(C)C)[C@H](C)O3)[C@H](N(C)C)[C@H]2O)[C@@H](CC=O)C[C@@H](C)[C@@H](O)/C=C/C=C/C[C@@H](C)OC(=O)C[C@H]1O`, the figure is 12.6 µM (active); as for `CCOc1ccc(N=C(C)Nc2ccc(OCC)cc2)cc1`, 11.2 µM (active).
Same read-out and setting: as for `COc1cc2[nH]c(C)c(CCN3CCN(c4ccccc4)CC3)c2cc1OC`, the figure is 15.8 µM (active).
